tim23-1 inh: tim23-1 yeast growth inhibition; AID 463212; 330,000 tested, 1.3% active; inhibition, % at 20 µM; S. cerevisiae tim23-1 growth, BacTiter-Glo luminescence, 24 h;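 active = growth inhibition of the mutant yeast at or above 50%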;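 also: temperature-sensitive mutant grown at 25 °C; plate controls were DMSO-treated mutant yeast for no effect and medium wells lacking yeast for full effect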
TIM10 inh: growth inhibitors of TIM10 yeast strain. S. cerevisiae TIM10 strain growth, BacTiter-Glo luminescence, 24 h. inhibition, % at 10 µM. 330,000 tested, 1.4% active. AID 463195;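 active = inhibition of 40% or more at the single tested concentration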;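 also: wild-type TIM10 isogenic control strain grown at permissive 25 °C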
tim10-1 inh: growth inhibitors of tim10-1 mutant yeast. S. cerevisiae tim10-1 ts strain growth, BacTiter-Glo, 24 h. 330,000 tested, 2.2% active. inhibition, % at 20 µM;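 active = inhibition of at least 40%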;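 also: mutant grown at 25 °C; 0% = DMSO wells with yeast and 100% = wells holding no yeast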
NLRP3 yeast inh: blocks the NALP3 inflammasome reconstituted in yeast. Yeast reconstituted NLRP3/ASC/caspase-1, beta-gal luminescence, 24 h. inhibition, % at 10 µM. 330,000 tested, 0.39% active;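 active = inhibition of 50% or more; inactive = inhibition below 50%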;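 also: plate controls were induced DMSO wells for no effect and uninduced yeast grown without galactose for full effect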
Yeast superoxide: lowers age-related superoxide in aged yeast cells. superoxide response (% of plate mean), % at 10 µM. S. cerevisiae aged cells, superoxide DHE fluorescence; stronger effect = lower value. 330,000 tested, 0.18% active;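 active = superoxide response under a set limit, about three screen SD below normal, cut at about 65% in these data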;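 also: yeast aged for seven days with compound at 30 °C before DHE staining; 100% = average MFI of all compound-treated wells on the plate with controls excluded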
tim10-1 confirm: tim10-1 yeast growth inhibition, confirmed; S. cerevisiae tim10-1 ts strain growth, BacTiter-Glo, 24 h; AID 463213; 7,400 tested, 56% active; inhibition, % at 20 µM; shares compounds with tim10-1 inh;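 active = inhibition of yeast growth at or above a set limit in either of two repeat tests at 20 µM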;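 also: tim10-1 mutant grown at permissive 25 °C to find synthetic lethal compounds; 0% = DMSO yeast wells and 100% = medium wells without yeast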
tim10 confirm: confirmation of TIM10 yeast growth inhibitors | shares compounds with TIM10 inh | S. cerevisiae tim10 strain growth, BacTiter-Glo luminescence, 24 h | inhibition, % at 10 µM | 4,600 tested, 63% active;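 active = inhibition of yeast growth at or above a set limit in either of two replicates at 10 µM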;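 also: this counterscreen used the strain with wild-type TIM10; 0% = yeast with DMSO and 100% = medium wells lacking yeast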
tim23-1 conf: confirmation of tim23-1 mutant yeast growth inhibitors | AID 463218 | shares compounds with tim23-1 inh | S. cerevisiae tim23-1 growth, BacTiter-Glo luminescence, 24 h | 4,400 tested, 83% active | inhibition, % at 20 µM;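 active = inhibition above about 39% in either of two replicate wells at 20 µM, limit read from the data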;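 also: temperature-sensitive tim23-1 mutant grown at 25 °C; 0% = DMSO wells with yeast and 100% = medium wells without yeast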
Active calls of the source: *; . = no result shown. Rows were chosen to be rich in hits. Some 3.8% of all compounds tested hit in one or more screens of this group.

SMILES	tim23-1 inh	TIM10 inh	tim10-1 inh	NLRP3 yeast inh	Yeast superoxide	tim10-1 confirm	tim10 confirm	tim23-1 conf
N#C/C(=C\c1cccnc1)C(=O)Nc1cccc2ccccc12	77*	60*	61*	11	114	58*	73*	78*
CCOc1ccc2nc(NC(=O)C3(C)CC3(Br)Br)sc2c1 (configuration not stated)	74*	25	50*	24	94	40*	.	38*
Cc1cc(C)c2c(=O)n(CC(=O)Nc3cccc(F)c3)sc2n1	15	4	5	10	113	.	.	.
CSc1ccc(C(=O)C2CCCN(C(=O)CCc3c(C)nn(C)c3C)C2)cc1 (configuration not stated)	21	7	8	12	104	.	.	.
CCOc1cc(/C=C2\SC(=N)N(c3nccs3)C2=O)ccc1OCCN1CCOCC1	22	31	30	-1	106	.	.	.
O=C(Nc1ccc(Cc2ccncc2)cc1)c1ccc([N+](=O)[O-])o1	71*	45*	67*	3	95	59*	43*	58*
CN(C)c1nc(N)nc(N(c2ccccc2)c2ccccc2)n1	22	7	20	14	98	.	.	.
COc1ccc2c(=O)cc(-c3ccccc3)n(C)c2c1	4	4	23	8	95	.	.	.
Cc1ccc2nc(/C(C#N)=C/c3ccc(-c4ccccc4C(=O)O)o3)[nH]c2c1	14	2	9	11	89	.	.	.
COc1cccc(N=Cc2nc(-c3ccccc3)oc2OC(C)=O)c1	74*	44*	64*	1	78	51*	34*	70*
CC(=O)c1cccc2c(O)c(C3=Nc4ccccc4C3=O)[nH]c12	88*	63*	73*	9	102	57*	-28	90*
COc1ccc(S(=O)(=O)NCc2ccc(C)cc2)cc1	56*	16	48*	5	97	23	.	43*
O=C(NC(=S)Nc1ccc(Br)c(Cl)c1)C1CC1	62*	25	43*	24	119	22	.	54*
O=C(Cc1ccc(F)cc1)OCC(=O)N1CCN(S(=O)(=O)c2ccc(Cl)cc2)CC1	18	14	34	12	125	.	.	.
Cc1ccc(NS(=O)(=O)c2c(C(=O)N3CCCC3)c(C)n(C)c2C)cc1	8	4	10	13	97	.	.	.
CCCCNC(=O)Nc1nc2ccc(CC)cc2s1	28	40	35	18	99	.	30	.
CCNC(=S)NNC(=O)c1cc(-c2ccc(OC)cc2)nc2ccccc12	86*	54*	82*	6	99	74*	-30	78*
CCOc1ccc(Nc2ncnc3c2cnn3-c2ccccc2)cc1	-13	14	-25	24	92	.	.	.
N#C/C(=C\c1cccnc1)C(=O)Nc1cccc(Cl)c1	85*	50*	48*	10	90	34*	24	78*
O/N=C(\c1ccc(Cl)cc1)c1cc2ccccc2o1	67*	53*	46*	9	103	67*	60*	64*
Cc1cc(C)c(NC(=O)Cn2c([N+](=O)[O-])cnc2C)c(C)c1	-17	-2	-7	3	86	.	.	.
Cc1nn(Cc2ccccc2)c(Cl)c1C(=O)NC(C)(C)C	10	-16	22	23	108	.	.	.
Cc1nc2ccc(S(=O)(=O)c3ccc4nc(C)[nH]c4c3)cc2[nH]1	-4	-5	-24	14	96	.	.	.
Cc1ccc(-c2noc(CN(C(=O)c3ccc4c(c3)OCO4)C(C)C)n2)cc1	16	27	15	3	86	.	.	.
CC1CCCCN1S(=O)(=O)c1ccc(NC(=O)c2cccs2)cc1 (configuration not stated)	54*	51*	54*	-1	80	48*	52*	71*
SMILES	tim23-1 inh	TIM10 inh	tim10-1 inh	NLRP3 yeast inh	Yeast superoxide	tim10-1 confirm	tim10 confirm	tim23-1 conf
Cc1ccc(S(=O)(=O)CCC(=O)Oc2ccc3c(C)cc(=O)oc3c2)cc1	17	15	13	6	106	.	.	.
O=C(CCc1ccccc1)NC(=S)Nc1cccc(C(=O)O)c1	0	-4	-1	16	102	.	.	.
O=c1[nH]c(Sc2ccc([N+](=O)[O-])cc2[N+](=O)[O-])nc2ccccc12	68*	29	45*	15	119	38*	.	53*
COC(=O)Nc1ccc(S(=O)(=O)N2CCC(C(=O)NCc3ccc4c(c3)OCO4)CC2)cc1	9	-8	-1	13	108	.	.	.
CCN=C(NCC)SC1CC(=O)N(CCc2ccccc2)C1=O (configuration not stated)	15	-10	-2	18	87	.	.	.
O=S(=O)(c1cccs1)N1CCN(c2ccnc3cc(Cl)ccc23)CC1	51*	23	45*	19	96	35*	.	44*
O=C(N/N=C/c1coc2ccc(Cl)cc2c1=O)c1ccc(O)cc1	84*	31	49*	2	95	-1	.	49*
CC(C)c1cc(C(=O)NNC(=S)NCc2ccco2)c(O)c(C(C)C)c1	54*	57*	55*	8	104	57*	7	66*
CN1CCN(S(=O)(=O)c2ccc(N(C)Cc3cccc(F)c3)nc2)CC1	-5	2	-7	24	93	.	.	.
COc1ccc(NC(=O)c2ccccc2F)cc1Cl	-7	-1	-20	9	101	.	.	.
CCOC(=O)C1CCCN(C(=S)NC(=O)c2cc(Br)ccc2Cl)C1 (configuration not stated)	55*	37	40*	20	.	28	.	44*
CC1(S(=O)(=O)O)CC(=O)c2ccccc2C1=O (configuration not stated)	67*	32	41*	-7	99	28	.	63*
COc1ccc(-c2n[nH]c(C)c2-c2cnn(-c3ccccc3)c2)c(O)c1	60*	50*	51*	21	120	42*	44*	50*
COc1cc(C(=O)Nc2scc(-c3ccc(Br)cc3)c2C(=O)O)cc(OC)c1OC	27	16	26	17	89	.	.	.
CCNC(=O)C(=O)Nc1ccc2c(c1)N(S(=O)(=O)c1cccs1)CCC2	49	27	39	24	100	.	.	.
COc1ccc(S(=O)(=O)Cc2ccc(C(=O)N3CCN(c4cc(Cl)ccc4C)CC3)o2)cc1	36	12	23	8	114	.	.	.
O=C(Nc1cccc(-c2nnc(-c3ccccc3)o2)c1)C1CC1	60*	27	41*	24	110	20	.	76*
Cc1cccc(-n2cc(-c3ccc([N+](=O)[O-])cc3)[nH]c2=S)c1	-12	9	2	16	113	.	.	.

Bioassay records from PubChem.
